Measurements from the supplement of paper PMC11172423.

Assays:
[1] = test system: Falciformispora senegalensis CBS197.79; assay: growth relative to untreated control; higher = less inhibition, active = 20 or less
Procedure, shortened: (§1)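 Hyphal fragments of M. mycetomatis MM55 or F. senegalensis CBS197.79 were suspended in colourless RPMI 1640 with L-glutamine and MOPS at 68–72% transmission at 660 nm. They were exposed in 96-well plates to compound at 100 or 25 µM for 7 days at 37 °C. Viability was read with MTS (2 h, 490 nm) or resazurin (600 nm). Growth is metabolic activity relative to the untreated growth control, both corrected with a medium-plus-dye blank.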

[2] = test system: Madurella mycetomatis MM55; assay: as above
Procedure, shortened: as §1

Measured: growth

CNCc1[cH-]ccc1CNc1ccnc2cc(Cl)ccc12.[Fe+2].c1cc[cH-]c1
active: [1]; 25 µM 10.2% | [1]; 100 µM 14.6% | [2]; 25 µM 2.78% | [2]; 100 µM 2.49%

O=C(NC1(CO)CCOCC1)c1cc2ccc(C(F)(F)F)cc2[nH]1
inactive: [1]; 25 µM 89.7% | [1]; 100 µM 82.1% | [2]; 25 µM 83.9% | [2]; 100 µM 72.9%

COc1ccc(-c2nc3c(NCc4ccccc4)nccc3[nH]2)c(OC)c1
inactive: [1]; 25 µM 63.7% | [1]; 100 µM 26.6%
active: [2]; 25 µM 6.23% | [2]; 100 µM 7.79%

Cn1ccnc1SCC(=O)Nc1ccc(C(=O)Nc2ncccc2O)cc1
inactive: [1]; 25 µM 87.2% | [1]; 100 µM 79.4% | [2]; 25 µM 102% | [2]; 100 µM 64.9%

Cc1cc(OCCN2CCOCC2)nn1-c1ccc2ccccc2c1
inactive: [1]; 25 µM 105% | [1]; 100 µM 103% | [2]; 25 µM 85.8% | [2]; 100 µM 65%

Cc1nc(NCc2ccc(F)cc2)nc(NCC(C)(C)C)c1C
active: [1]; 25 µM 15.9% | [1]; 100 µM 17.8% | [2]; 25 µM 6.77% | [2]; 100 µM 5.94%

CNC(=O)c1cc(Oc2ccc(NC(=O)Nc3ccc(Cl)c(C(F)(F)F)c3)c(F)c2)ccn1
inactive: [1]; 25 µM 109% | [1]; 100 µM 101% | [2]; 25 µM 69.9% | [2]; 100 µM 74.4%

CCOC(=O)c1c(CSc2ccccc2)n(C)c2cc(Br)c(O)c(CN(C)C)c12
inactive: [1]; 25 µM 103% | [1]; 100 µM 97.8% | [2]; 25 µM 98.5% | [2]; 100 µM 75.4%

O=c1[nH]ccc2nc(N[C@@H]3CCNC3)nc(Nc3ccc4c(c3)S(=O)(=O)CC4)c12
inactive: [1]; 25 µM 90.7% | [1]; 100 µM 113% | [2]; 25 µM 62.9% | [2]; 100 µM 104%

COc1cc(N2CCN(C)CC2)ccc1Nc1nccc(-c2cn(C)c3cnccc23)n1
active: [2]; 100 µM 4.78%
inactive: [1]; 25 µM 69.1% | [1]; 100 µM 75.1% | [2]; 25 µM 36.2%

CCCCc1oc2ccccc2c1C(=O)c1cc(I)c(OCCN(CC)CC)c(I)c1
inactive: [1]; 25 µM 101% | [1]; 100 µM 104% | [2]; 25 µM 78.3% | [2]; 100 µM 87.6%

O=C(NC1CCCc2c1[nH]c1ccc(Cl)cc21)c1ccccn1 (stereo not drawn)
inactive: [1]; 25 µM 107% | [1]; 100 µM 103% | [2]; 25 µM 35.3%
active: [2]; 100 µM 9.39%

Cc1nn(C)c(Oc2ccccc2)c1C=NOCc1ccc(C(=O)OC(C)(C)C)cc1
inactive: [1]; 25 µM 95% | [1]; 100 µM 89% | [2]; 25 µM 83.5% | [2]; 100 µM 102%

CCN(CC)C(=O)/C(C#N)=C/c1cc(O)c(O)c([N+](=O)[O-])c1
inactive: [1]; 25 µM 99% | [1]; 100 µM 99.4% | [2]; 25 µM 107% | [2]; 100 µM 91.8%

O=C(OI(OC(=O)C(F)(F)F)c1ccccc1)C(F)(F)F
inactive: [1]; 25 µM 97.9% | [1]; 100 µM 93% | [2]; 25 µM 89.9% | [2]; 100 µM 182%

Clc1cccc2cnsc12
inactive: [1]; 25 µM 96.1% | [1]; 100 µM 86.1% | [2]; 25 µM 125% | [2]; 100 µM 68.5%

N#C/C(C(=O)c1ccccc1Cl)=C1\NC(c2ccccc2)=CS1
inactive: [1]; 25 µM 90.5% | [1]; 100 µM 100% | [2]; 25 µM 79.7% | [2]; 100 µM 45.4%

CC(C)(C)Nc1ncc2nc(Nc3cccc(C(F)(F)F)c3)n(CC3CCNCC3)c2n1
inactive: [1]; 25 µM 92.9% | [1]; 100 µM 97.2% | [2]; 25 µM 107% | [2]; 100 µM 69.3%

OCCN1CCc2nc(NCc3ccc(F)cc3F)nc(NC34CC(C3)C4)c2CC1
inactive: [1]; 25 µM 69.4% | [2]; 25 µM 32.2%
active: [1]; 100 µM 19.8% | [2]; 100 µM 5.18%

CN(C)CCCN1c2ccccc2Sc2ccc(Cl)cc21
inactive: [1]; 25 µM 22.7%
active: [1]; 100 µM 7.45% | [2]; 25 µM 4.01% | [2]; 100 µM 3.82%

CC(Nc1ccc2c(c1)OCCCO2)C(=O)Nc1cc(C(F)(F)F)ccc1N1CCOCC1 (stereo not drawn)
inactive: [1]; 25 µM 87.5% | [1]; 100 µM 86.1% | [2]; 25 µM 97.8% | [2]; 100 µM 125%

CCCNc1nc(NC2CCCCC2)c2ccsc2n1
inactive: [1]; 25 µM 85.5% | [1]; 100 µM 88.3% | [2]; 100 µM 48.2%
active: [2]; 25 µM 14.7%

CC(C)(C)Cn1c(N)nc2ccc(-c3[nH]c(C(C)(C)C)nc3-c3ccc(F)cc3)nc21
inactive: [1]; 25 µM 100% | [1]; 100 µM 55% | [2]; 25 µM 82.9%
active: [2]; 100 µM 3.85%

CC(C)Oc1ccc(-c2nc(-c3cccc4c3CC[C@@H]4NCCO)no2)cc1C#N
active: [1]; 25 µM 9.29% | [1]; 100 µM 6.46% | [2]; 25 µM 3.06% | [2]; 100 µM 3.42%

FC(F)(F)c1cc(Cl)cc(Nc2nc3cnc(NC4CCC4)cc3[nH]2)c1
inactive: [1]; 25 µM 70.6% | [2]; 25 µM 109% | [2]; 100 µM 27%
active: [1]; 100 µM 10.8%

CC(C)CN(C[C@@H](O)[C@H](Cc1ccccc1)NC(=O)O[C@H]1CO[C@H]2OCC[C@H]21)S(=O)(=O)c1ccc(N)cc1
inactive: [1]; 25 µM 97.7% | [1]; 100 µM 101% | [2]; 25 µM 130% | [2]; 100 µM 90.5%

CN(C)C(=N)N=C(N)N
inactive: [1]; 25 µM 104% | [1]; 100 µM 105% | [2]; 25 µM 87% | [2]; 100 µM 87.2%

CCC(C)n1ncn(-c2ccc(N3CCN(c4ccc(OCC5COC(Cn6cncn6)(c6ccc(Cl)cc6Cl)O5)cc4)CC3)cc2)c1=O (stereo not drawn)
active: [2]; 25 µM 5.47% | [2]; 100 µM 4.46%
inactive: [1]; 25 µM 37.2% | [1]; 100 µM 81.1%

C[C@@H]1CS/C(=N\NC(=O)C(=O)[C@@H](NC(=O)C2CCCCCC2)C2CCOCC2)N1C
inactive: [1]; 25 µM 95.5% | [1]; 100 µM 98.8% | [2]; 25 µM 88.8% | [2]; 100 µM 93.2%

C[C@@H](c1nc(-c2ccc(C#N)cc2)cs1)[C@](O)(Cn1cncn1)c1ccc(F)cc1F
active: [2]; 25 µM 3.04% | [2]; 100 µM 5.78%
inactive: [1]; 25 µM 49.9% | [1]; 100 µM 52.3%

COc1cc2nccc(Oc3ccc(NC(=O)C4(C(=O)Nc5ccc(F)cc5)CC4)cc3)c2cc1OC
inactive: [1]; 25 µM 83.6% | [1]; 100 µM 98.4% | [2]; 25 µM 99.9% | [2]; 100 µM 79.9%

CO[C@H]1C[C@@H]2CC[C@@H](C)[C@@](O)(O2)C(=O)C(=O)N2CCCC[C@H]2C(=O)O[C@H]([C@H](C)C[C@@H]2CC[C@@H](O)[C@H](OC)C2)CC(=O)[C@H](C)/C=C(\C)[C@@H](O)[C@@H](OC)C(=O)[C@H](C)C[C@H](C)/C=C/C=C/C=C/1C
inactive: [1]; 25 µM 103% | [1]; 100 µM 105% | [2]; 25 µM 120% | [2]; 100 µM 69.3%

COC(=O)C1=C(C)NC(C)=C(C(=O)OCCN2CCN(C(c3ccccc3)c3ccccc3)CC2)C1c1cccc([N+](=O)[O-])c1 (stereo not drawn)
inactive: [1]; 25 µM 94% | [1]; 100 µM 99.1% | [2]; 25 µM 81.7% | [2]; 100 µM 86.7%

Cc1cccc2c1N(C(=O)c1cc(Br)nn1-c1ncccc1Cl)CN(C(C)C)C2=O
inactive: [1]; 25 µM 94% | [1]; 100 µM 93.3% | [2]; 25 µM 91.9% | [2]; 100 µM 153%

CO[C@@H]1[C@H](N(C)C(=O)c2ccccc2)C[C@H]2O[C@]1(C)n1c3ccccc3c3c4c(c5c6ccccc6n2c5c31)C(=O)NC4
inactive: [1]; 25 µM 113% | [1]; 100 µM 89.5% | [2]; 25 µM 77.9% | [2]; 100 µM 87.3%

S=C(NCc1ccc2c(c1)OCO2)N1CCN(c2ncnc3c2oc2ccccc23)CC1
inactive: [1]; 25 µM 113% | [1]; 100 µM 106% | [2]; 25 µM 73.4% | [2]; 100 µM 77.9%

O=C(NCCCNc1nc(Nc2ccc(N3CCOCC3)cc2)ncc1C1CC1)C1CCC1
inactive: [1]; 25 µM 93.4% | [1]; 100 µM 95% | [2]; 25 µM 101% | [2]; 100 µM 72.1%

C=CC(C)(C)C1=C(O)C(=O)c2ccccc2C1=O
inactive: [1]; 25 µM 103% | [1]; 100 µM 101% | [2]; 25 µM 98.8% | [2]; 100 µM 164%

CC1(O)CN(C(=O)c2cccc(NC(=O)c3ccc(Nc4ccccn4)cc3)c2)C1
inactive: [1]; 25 µM 106% | [1]; 100 µM 107% | [2]; 25 µM 55.8% | [2]; 100 µM 141%

CN1[C@H]2CC[C@H]1CC(OC(c1ccccc1)c1ccccc1)C2 (stereo partly drawn)
inactive: [1]; 25 µM 103% | [1]; 100 µM 103% | [2]; 25 µM 82.4% | [2]; 100 µM 84.3%

Cn1nc(-c2cccc(CNC3CCc4ccc(O)cc43)c2)c2cnc(NC3CCCC3)nc21 (stereo not drawn)
active: [1]; 25 µM 18% | [2]; 25 µM 5.13% | [2]; 100 µM 10.2%
inactive: [1]; 100 µM 21.3%

CCCC(CCC)C(=O)O
inactive: [1]; 25 µM 112% | [1]; 100 µM 106% | [2]; 25 µM 76% | [2]; 100 µM 79.4%

CS(=O)(=O)N1CCC(NC(=O)c2cc3ccc(C(F)(F)F)cc3[nH]2)CC1
inactive: [1]; 25 µM 90.8% | [1]; 100 µM 84.8% | [2]; 25 µM 101% | [2]; 100 µM 109%

COc1cc(NC(=O)Nc2cccc(CNC(=O)O[C@H]3CCOC3)c2)ccc1-c1cnco1
inactive: [1]; 25 µM 100% | [1]; 100 µM 102% | [2]; 25 µM 100% | [2]; 100 µM 81.8%

Cc1ccccc1-c1noc(-c2ccccc2)n1
inactive: [1]; 25 µM 92.9% | [1]; 100 µM 86.5% | [2]; 25 µM 93.4% | [2]; 100 µM 60.5%

Cc1ccc(Cl)cc1NC(=O)c1c(-c2ccccc2Cl)noc1C
inactive: [1]; 25 µM 79.7% | [1]; 100 µM 80.1% | [2]; 25 µM 32.8% | [2]; 100 µM 131%

CCO[C@@H]1[C@@H](OC)[C@H](C)O[C@@H](O[C@@H]2C[C@H]3CC[C@@H]4[C@@H](C=C5C(=O)[C@H](C)[C@@H](O[C@H]6CC[C@H](N(C)C)[C@@H](C)O6)CCC[C@H](CC)OC(=O)C[C@H]54)[C@@H]3C2)[C@@H]1OC
inactive: [1]; 25 µM 96.5% | [1]; 100 µM 85.7% | [2]; 25 µM 107% | [2]; 100 µM 128%
